Consider 15 molecules from PubChem BioAssay (EPA / NIEHS).

The target of assay [1] is rat Peripheral-type Benzodiazepine Receptor (PBR), Tspo (gene 24230) (UniProt P16257). The assay can be described thus: NVS_MP_rPBR: NovaScreen (NVS) Membrane Protein Assay for rat Peripheral-type Benzodiazepine Receptor (PBR) (AID 2283335). In short, it runs like this: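 Single-concentration duplicate screening at 25 uM preceded concentration-series retesting of actives. Binding of a specific radioligand to rat kidney membrane PBR was read by filtration radiodetection after 1 h, with plate-wise positive and negative controls.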
rat Peripheral-type Benzodiazepine Receptor (PBR), Tspo (gene 24230), sequence (P16257 whole entry, looked up): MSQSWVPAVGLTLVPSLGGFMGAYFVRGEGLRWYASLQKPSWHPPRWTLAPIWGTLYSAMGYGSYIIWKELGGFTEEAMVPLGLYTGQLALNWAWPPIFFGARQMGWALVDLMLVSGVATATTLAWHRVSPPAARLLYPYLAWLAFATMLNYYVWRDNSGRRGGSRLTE

In a further assay the test system is NCBI gene 100848466. Kind of assay: NVS_NR_bPR: NovaScreen (NVS) Nuclear Receptor Binding Assay for bovine Progextron Receptor (PR) (AID 2283343).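 For AC50: actives lower bound radioligand signal below DMSO meaning displacement of the label.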 In short, it runs like this: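 Scintillation counts of bound radioligand were read 18 hours after chemical addition to membranes extracted from bovine uterus. Displacement was scored as loss of signal relative to DMSO controls. Screening began at 25 uM in duplicate.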

Assay [2] concerns the target bovine Estrogen Receptor (ER), ESR1 (gene 407238) (UniProt P49884). The assay can be described thus: NVS_NR_bER: NovaScreen (NVS) Nuclear Receptor Binding Assay for bovine Estrogen Receptor (ER) (AID 2283345).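 Note: actives lower the bound radioligand count which means they displace the ER ligand.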 In short, it runs like this: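 Displacement of a radioligand from estrogen receptor in bovine uterine membrane preparations; scintillation signal taken at 18 hours, DMSO as baseline. Single-concentration duplicates (25 uM) preceded concentration-response follow-up of actives.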

The target of assay [3] is Estrogen receptor (Homo sapiens) (UniProt P03372). The assay can be described thus: OT_ER_ERaERa_1440: Odyssey Thera (OT) 24-hour HEK293T Protein-Complementation Assay for Estrogen Receptor-alpha/-alpha Homodimer (AID 2283349).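 Note: hits raise fluorescence above DMSO for agonists and antagonists alike.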 In short, it runs like this: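 Cells (HEK293T) carrying the fragment-tagged ERα LBD (aa 310-547) pair are treated with chemical for 24 hours. Nuclear and/or cytoplasmic fluorescence is then quantified on a laser scanning cytometer. Activity is scored as signal gain against DMSO.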
Estrogen receptor (Homo sapiens), sequence (P03372 whole entry, looked up, the tested form may be a part): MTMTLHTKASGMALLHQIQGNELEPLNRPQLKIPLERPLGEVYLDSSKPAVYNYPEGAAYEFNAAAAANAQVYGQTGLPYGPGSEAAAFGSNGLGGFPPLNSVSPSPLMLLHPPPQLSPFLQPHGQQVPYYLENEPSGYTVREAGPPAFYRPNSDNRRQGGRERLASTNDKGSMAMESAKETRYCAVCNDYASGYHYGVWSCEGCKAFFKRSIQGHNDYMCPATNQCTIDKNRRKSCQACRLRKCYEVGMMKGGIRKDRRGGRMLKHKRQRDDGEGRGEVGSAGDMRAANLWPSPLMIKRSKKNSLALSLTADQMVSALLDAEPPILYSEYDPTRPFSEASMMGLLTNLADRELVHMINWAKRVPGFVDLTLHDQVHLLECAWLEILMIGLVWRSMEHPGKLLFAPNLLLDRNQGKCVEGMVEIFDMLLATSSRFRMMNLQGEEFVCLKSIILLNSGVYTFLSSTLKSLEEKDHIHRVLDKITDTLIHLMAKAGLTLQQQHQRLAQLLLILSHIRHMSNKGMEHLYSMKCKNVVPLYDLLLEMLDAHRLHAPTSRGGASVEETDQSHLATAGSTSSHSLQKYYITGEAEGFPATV

For assay [4] the target is unchanged. The assay can be described thus: OT_ER_ERaERa_0480: Odyssey Thera (OT) 8-hour HEK293T Protein-Complementation Assay for Estrogen Receptor-alpha/-alpha Homodimer (AID 2283351).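 Note: rise in fluorescence from reassembled reporter fragments on ERα LBD homodimer in nucleus or whole cell.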 In short, it runs like this:
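Read-out: fluorescence intensity rise relative to DMSO, nuclear for agonists, nuclear plus cytoplasmic for antagonists. Construct is the ERα LBD (aa 310-547) homodimer fragment-complementation pair, stably expressed in HEK293T; exposure 8 h.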

Assay [5] addresses T1, Estrogen receptor (Homo sapiens) + Estrogen receptor beta (Homo sapiens) (UniProt P03372+Q92731). Kind of assay: OT_ER_ERaERb_1440: Odyssey Thera (OT) 24-hour HEK293T Protein-Complementation Assay for Estrogen Receptor-alpha/-beta Homodimer (AID 2283356).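 Note: heteromer of ER alpha and ER beta binding domains; hits raise reporter fluorescence and both agonists and antagonists give an increase.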 In short, it runs like this: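 24 h exposure; HEK293T PCA cells with ERα/ERβ LBD fragments; signal rise in nuclear or whole-cell fluorescence over vehicle.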

In assay [6] the target is human Constitutive Androstane Receptor (CAR), NR1I3 (gene 9970) (UniProt Q14994). The assay can be described thus: NVS_NR_hCAR_Antagonist: NovaScreen (NVS) Nuclear Receptor Binding Assay for human Constitutive Androstane Receptor Antagonism (CAR) (AID 2283344). In short, it runs like this:
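Single 25 uM duplicate primary screen, with concentration-series follow-up on actives. Cell-free binding format run in antagonist mode, TR-FRET signal taken 1 h post-dose; activity is signal loss relative to DMSO.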

Assay [7] deals with Estrogen receptor (Homo sapiens) (UniProt P03372). The assay can be described thus: NVS_NR_hER: NovaScreen (NVS) Nuclear Receptor Binding Assay for human Estrogen Receptor (ER) (AID 2283348). In short, it runs like this: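 MCF7-derived receptor extract, radiolabelled ligand, competitive displacement. Read: scintillation counts at 18 h. DMSO = negative control/baseline. Primary 25 uM duplicate; follow-up concentration–response.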

Assay [8] deals with Androgen Receptor/SRC-1 Co-activator, AR (gene 367) (UniProt P10275). The assay can be described thus: OT_AR_ARSRC1_0960: Odyssey Thera (OT) 16-hour HEK293T Protein-Complementation Assay for Androgen Receptor/SRC-1 Co-activator (AID 2283353).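 Note: actives raise the signal above DMSO so potency reflects increased AR and SRC-1 complex.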 In short, it runs like this: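 Readout: 488 nm nuclear-to-cytoplasmic fluorescence ratio from imaging of at least 400 cells per image, 16 h post-dose. Reporter is Venus YFP complementation between AR and SRC-1 fusions, stably expressed in HEK293T; activity scored upward relative to DMSO.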
Androgen Receptor/SRC-1 Co-activator, AR (gene 367), sequence (P10275 whole entry, looked up, the tested form may be a part): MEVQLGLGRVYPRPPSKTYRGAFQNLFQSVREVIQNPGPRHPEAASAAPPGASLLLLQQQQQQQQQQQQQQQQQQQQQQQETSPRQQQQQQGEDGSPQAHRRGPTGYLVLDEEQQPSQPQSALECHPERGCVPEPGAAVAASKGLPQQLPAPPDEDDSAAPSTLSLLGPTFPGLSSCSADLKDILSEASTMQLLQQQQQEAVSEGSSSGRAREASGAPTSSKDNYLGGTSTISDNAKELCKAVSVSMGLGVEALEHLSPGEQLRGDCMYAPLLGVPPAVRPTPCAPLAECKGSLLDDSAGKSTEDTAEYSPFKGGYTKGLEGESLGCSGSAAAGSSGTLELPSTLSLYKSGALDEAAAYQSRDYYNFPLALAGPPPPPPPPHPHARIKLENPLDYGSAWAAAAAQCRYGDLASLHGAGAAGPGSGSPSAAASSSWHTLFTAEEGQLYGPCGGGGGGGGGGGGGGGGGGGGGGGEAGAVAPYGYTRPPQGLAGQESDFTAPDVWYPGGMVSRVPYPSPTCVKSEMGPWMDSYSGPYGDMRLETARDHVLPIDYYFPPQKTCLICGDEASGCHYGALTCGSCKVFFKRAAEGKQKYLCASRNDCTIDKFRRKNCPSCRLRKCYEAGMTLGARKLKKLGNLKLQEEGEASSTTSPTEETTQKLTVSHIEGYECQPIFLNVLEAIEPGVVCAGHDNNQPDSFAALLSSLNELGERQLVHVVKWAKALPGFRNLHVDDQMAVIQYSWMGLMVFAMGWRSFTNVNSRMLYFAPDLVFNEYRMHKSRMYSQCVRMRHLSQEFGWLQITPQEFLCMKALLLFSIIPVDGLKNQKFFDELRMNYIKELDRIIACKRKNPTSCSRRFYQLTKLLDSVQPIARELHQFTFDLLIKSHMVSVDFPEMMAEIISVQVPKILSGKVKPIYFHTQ

Assay [9] shares this target. Kind of assay: OT_AR_ARSRC1_0480: Odyssey Thera (OT) 8-hour HEK293T Protein-Complementation Assay for Androgen Receptor/SRC-1 Co-activator (AID 2283354).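 Note: hits raise the complementation signal above DMSO so AC50 marks enhancers.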 In short, it runs like this:
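Split-Venus PCA, stable HEK293T, AR/SRC-1 fusions; 8 h exposure. Readout: 488nm N/C fluorescence ratio, ≥400 cells/image; fitted upward vs DMSO baseline.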

The target of assay [10] is rat Mineralocorticoid Receptor (MR), Nr3c2 (gene 25672) (UniProt P22199). The assay can be described thus: NVS_NR_rMR: NovaScreen (NVS) Nuclear Receptor Binding Assay for rat Mineralocorticoid Receptor (MR) (AID 2283355). In short, it runs like this:
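Radioligand displacement, scintillation readout; tissue source adrenalectomized rat brain supernatant. Read 24 h post-dose. Screened in duplicate at 25 uM, DMSO negative control, controls on every plate; actives re-run in concentration series.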

In assay [11] the target is chimpanzee Androgen Receptor (AR), AR (gene 747460) (UniProt O97775). Kind of assay: NVS_NR_cAR: NovaScreen (NVS) Nuclear Receptor Binding Assay for chimpanzee Androgen Receptor (AR) (AID 2283346). In short, it runs like this: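 Radioligand binding to chimpanzee AR expressed in Sf9/Sf21 cells, cell-free, measured 72 h after dosing by lysate-based scintillation counting. Loss of signal vs DMSO; initial duplicate screen at 25 uM, actives retested in concentration series.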
chimpanzee Androgen Receptor (AR), AR (gene 747460), sequence (O97775 whole entry, looked up): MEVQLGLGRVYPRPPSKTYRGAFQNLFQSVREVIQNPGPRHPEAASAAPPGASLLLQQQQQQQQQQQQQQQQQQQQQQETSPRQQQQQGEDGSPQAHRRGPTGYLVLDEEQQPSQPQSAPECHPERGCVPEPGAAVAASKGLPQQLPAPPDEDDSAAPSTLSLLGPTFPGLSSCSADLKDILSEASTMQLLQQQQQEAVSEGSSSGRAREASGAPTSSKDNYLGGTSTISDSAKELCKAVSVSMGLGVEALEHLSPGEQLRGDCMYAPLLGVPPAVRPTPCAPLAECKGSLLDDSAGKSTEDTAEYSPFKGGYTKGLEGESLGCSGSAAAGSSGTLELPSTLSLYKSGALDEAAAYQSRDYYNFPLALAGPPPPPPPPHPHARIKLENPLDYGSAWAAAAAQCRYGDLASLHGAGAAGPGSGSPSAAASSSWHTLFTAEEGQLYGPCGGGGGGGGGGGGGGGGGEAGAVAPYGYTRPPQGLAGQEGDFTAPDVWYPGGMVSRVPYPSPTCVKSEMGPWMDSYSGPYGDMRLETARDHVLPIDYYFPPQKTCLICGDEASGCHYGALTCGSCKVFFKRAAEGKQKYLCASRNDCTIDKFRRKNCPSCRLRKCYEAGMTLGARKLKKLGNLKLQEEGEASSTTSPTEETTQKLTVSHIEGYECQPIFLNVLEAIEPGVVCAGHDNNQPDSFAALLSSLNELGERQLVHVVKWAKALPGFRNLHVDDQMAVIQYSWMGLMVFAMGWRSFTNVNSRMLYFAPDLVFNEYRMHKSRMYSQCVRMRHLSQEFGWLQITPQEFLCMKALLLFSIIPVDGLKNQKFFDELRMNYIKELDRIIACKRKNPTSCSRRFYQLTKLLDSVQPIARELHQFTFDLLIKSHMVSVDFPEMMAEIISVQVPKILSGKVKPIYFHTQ

For assay [12], the target named is Bile acid receptor (Homo sapiens) (UniProt Q96RI1). The assay can be described thus: NVS_NR_hFXR_Antagonist: NovaScreen (NVS) Nuclear Receptor Binding Assay for human Farnesoid X Receptor Antagonism (FXR) (AID 2283350). In short, it runs like this: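 Antagonist-format time-resolved FRET binding assay with extracted human receptor protein, read 1 hour after compound addition. Compounds first screened at 25 uM in duplicate, then actives tested in concentration series, with loss of signal relative to DMSO.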
Bile acid receptor (Homo sapiens), sequence (Q96RI1 whole entry, looked up): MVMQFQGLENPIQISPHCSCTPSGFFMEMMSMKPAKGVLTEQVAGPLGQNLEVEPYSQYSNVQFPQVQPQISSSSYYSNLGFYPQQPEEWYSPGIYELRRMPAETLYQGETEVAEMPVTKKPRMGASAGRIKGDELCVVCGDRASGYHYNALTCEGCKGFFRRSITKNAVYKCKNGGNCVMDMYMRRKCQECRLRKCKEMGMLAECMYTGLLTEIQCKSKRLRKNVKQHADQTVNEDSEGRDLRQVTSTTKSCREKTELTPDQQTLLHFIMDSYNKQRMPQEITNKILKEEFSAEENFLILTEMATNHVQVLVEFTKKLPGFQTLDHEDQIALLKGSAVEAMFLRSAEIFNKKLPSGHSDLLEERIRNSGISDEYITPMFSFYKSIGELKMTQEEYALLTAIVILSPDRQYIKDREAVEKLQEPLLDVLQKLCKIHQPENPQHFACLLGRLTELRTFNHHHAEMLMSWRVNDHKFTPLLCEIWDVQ

Assay [13] concerns the target T1, Estrogen receptor (Homo sapiens) + Estrogen receptor beta (Homo sapiens). The assay can be described thus: OT_ER_ERaERb_0480: Odyssey Thera (OT) 8-hour HEK293T Protein-Complementation Assay for Estrogen Receptor-alpha/-beta Heterodimer (AID 2283352). In short, it runs like this:
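Human HEK293T cells were treated for 8 hours and receptor heterodimerisation was detected through reconstitution of a fluorescent reporter split between ER-alpha and ER-beta ligand-binding domains. Activity was analysed as gain of signal against DMSO.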

Results filed as inconclusive are left out. The source made the active and inactive calls. Rule for the calls: active = hit-call score of the fitted dose curve at least 0.9, where 1 is the maximum; inconclusive = response in the unintended direction; inactive = score below 0.9.

T1 sequence (P03372 whole entry, looked up, the tested form may be a part): as the sequence (P03372 whole entry, looked up, the tested form may be a part) above
T1 sequence (Q92731 whole entry, looked up, the tested form may be a part): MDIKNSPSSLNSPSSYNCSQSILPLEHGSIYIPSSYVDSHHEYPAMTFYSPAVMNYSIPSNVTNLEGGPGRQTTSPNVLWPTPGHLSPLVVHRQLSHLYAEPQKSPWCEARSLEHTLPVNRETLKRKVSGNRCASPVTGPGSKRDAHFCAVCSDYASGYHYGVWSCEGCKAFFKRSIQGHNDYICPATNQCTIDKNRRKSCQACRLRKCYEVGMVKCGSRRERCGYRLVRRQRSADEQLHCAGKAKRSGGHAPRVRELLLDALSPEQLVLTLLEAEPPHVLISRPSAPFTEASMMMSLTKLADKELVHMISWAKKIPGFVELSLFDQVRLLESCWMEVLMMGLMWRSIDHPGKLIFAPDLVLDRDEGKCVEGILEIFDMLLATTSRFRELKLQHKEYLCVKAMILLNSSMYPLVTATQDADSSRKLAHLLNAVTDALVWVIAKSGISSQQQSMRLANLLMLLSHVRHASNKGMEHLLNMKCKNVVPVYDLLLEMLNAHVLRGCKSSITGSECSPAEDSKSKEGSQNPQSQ
human Constitutive Androstane Receptor (CAR), NR1I3 (gene 9970), sequence (Q14994 whole entry, looked up): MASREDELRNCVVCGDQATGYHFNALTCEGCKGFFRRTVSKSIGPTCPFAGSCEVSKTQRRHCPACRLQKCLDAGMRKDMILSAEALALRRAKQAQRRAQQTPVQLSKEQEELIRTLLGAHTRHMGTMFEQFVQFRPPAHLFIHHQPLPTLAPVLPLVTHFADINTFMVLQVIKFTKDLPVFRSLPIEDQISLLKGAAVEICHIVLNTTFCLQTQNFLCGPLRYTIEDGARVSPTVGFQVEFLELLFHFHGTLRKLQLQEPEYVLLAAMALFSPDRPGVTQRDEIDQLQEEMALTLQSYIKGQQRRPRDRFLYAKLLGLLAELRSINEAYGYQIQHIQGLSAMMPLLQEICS
bovine Estrogen Receptor (ER), ESR1 (gene 407238), sequence (P49884 whole entry, looked up): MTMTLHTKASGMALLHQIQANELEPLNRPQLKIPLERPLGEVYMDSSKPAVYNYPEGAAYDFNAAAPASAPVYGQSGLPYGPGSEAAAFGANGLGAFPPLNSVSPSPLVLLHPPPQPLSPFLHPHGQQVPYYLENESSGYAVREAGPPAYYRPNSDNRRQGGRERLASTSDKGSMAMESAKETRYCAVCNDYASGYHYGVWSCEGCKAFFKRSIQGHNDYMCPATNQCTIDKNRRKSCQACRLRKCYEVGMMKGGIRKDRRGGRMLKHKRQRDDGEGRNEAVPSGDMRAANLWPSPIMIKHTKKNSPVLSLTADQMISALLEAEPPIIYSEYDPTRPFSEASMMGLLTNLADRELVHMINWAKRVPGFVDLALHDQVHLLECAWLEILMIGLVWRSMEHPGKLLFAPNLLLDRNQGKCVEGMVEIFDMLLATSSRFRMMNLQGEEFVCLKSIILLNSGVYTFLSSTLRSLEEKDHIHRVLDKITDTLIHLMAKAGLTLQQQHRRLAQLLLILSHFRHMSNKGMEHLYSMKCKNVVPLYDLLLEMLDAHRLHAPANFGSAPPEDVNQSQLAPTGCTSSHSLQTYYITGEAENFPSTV

On to `N#Cc1c[nH]cc1-c1cccc2c1OC(F)(F)O2`, for which the molecule was classed as inactive (in [1]; in the assay with NCBI gene 100848466; in assay [2]; in assay [4]). Moreover, the half-maximal activity concentration (AC50) in assay [3] is 31 µM (active).
Regarding `CCOP(=S)(OCC)Oc1nc(Cl)n(C(C)C)n1`, the half-maximal activity concentration (AC50) in assay [1] was 12.9 µM (active). Moreover, the result in assay [3] and in assay [4] was inactive.
In the case of `COCC(C)N(C(=O)CCl)c1c(C)csc1C` (stereo unspecified), in [1], the AC50 was 2.95 µM (active). For the same molecule, the molecule was classed as inactive in [3], in assay [4] and in assay [5].
With `CC(C)=CC1C(C(=O)OCc2coc(Cc3ccccc3)c2)C1(C)C` (stereo unspecified), the molecule was classed as inactive in assay [1], in assay [6], in [2], in [7], in assay [3] and in assay [4]. The AC50 in the assay with NCBI gene 100848466 is 25 µM (active).
`CCOC(=O)C(C)OC(=O)c1cc(Oc2ccc(C(F)(F)F)cc2Cl)ccc1[N+](=O)[O-]` (stereo unspecified): the concentration at half-maximal activity (AC50) in assay [1] was 6.45 µM (active). Moreover, the result in assay [6], in assay [2], in assay [3], in [4] and in assay [5] was inactive.
`N#Cc1c(Cl)cccc1Cl`: the molecule was classed as inactive (in [1]; with NCBI gene 100848466; in [6]; in [2]; in [3]; in assay [4]). Also, the result in [5] was inactive.
With `COc1ccc(-c2ccccc2)cc1NNC(=O)OC(C)C`, in [1], the concentration at half-maximal activity (AC50) was 0.0966 µM (active). Also, the outcome in assay [3], in assay [8], in [9], in assay [10] and in [5] was inactive.
In the case of `CCCCOCN(C(=O)CCl)c1c(CC)cccc1CC`, the half-maximal activity concentration (AC50) in assay [1] was 1.65 µM (active); in [6] it was 14.6 µM (active); in assay [8] it was 21.8 µM (active); in [9], 50 µM (active). In addition, the molecule was called inactive in assay [11], in [3], in assay [4] and in assay [5].
For the molecule `CC(C)NC(=O)N1CC(=O)N(c2cc(Cl)cc(Cl)c2)C1=O`, in assay [1], the AC50 was 13.3 µM (active). The outcome in [6], in [3] and in [4] was inactive.
On to `CNC(=O)Oc1cccc2ccccc12`, for which the half-maximal activity concentration (AC50) in [1] was 25 µM (active). The molecule was called inactive in assay [6], in assay [7], in assay [3] and in assay [4].
On to `CN=C=S`, for which the result in assay [6], in assay [2], in assay [3] and in assay [4] was inactive.
On to `OC(c1ccc(Cl)cc1)(c1ccc(Cl)cc1)C(Cl)(Cl)Cl`, for which the outcome in assay [1], in assay [2], in assay [7], in assay [3], in [12] and in assay [4] was inactive. Besides, the results for the AC50 in assay [13] and in assay [5] were 11.8 µM (active) and 11.9 µM (active), respectively.
`CCOP(=O)(OCC)Oc1nc(Cl)c(Cl)cc1Cl`: the concentration at half-maximal activity (AC50) in assay [1] is 1.6 µM (active); in assay [6], 16.1 µM (active); in [8], 33.2 µM (active). Moreover, the call in [3], in assay [4], in assay [9] and in assay [5] was inactive.
In the case of `CCN(CC)c1nc(C)cc(OP(=S)(OC)OC)n1`, the AC50 was 0.467 µM (active) in assay [1], 18.5 µM (active) in the assay on NCBI gene 100848466 and 34.9 µM (active) in [5]. Further, the molecule was classed as inactive in [7], in assay [3] and in assay [4].
Turning to `O=C1C2CC=CCC2C(=O)N1SC(Cl)(Cl)Cl` (stereo unspecified), the result (in assay [1]; in the assay with NCBI gene 100848466; in assay [6]; in [3]; in assay [4]; in assay [5]) was inactive.

By AC50 is commonly meant the concentration giving half of the maximal activity seen.
